# PubChem BioAssay (NCATS)
# Results filed as inconclusive are left out. Where a call stands in place of a potency, no number is given. Values without a mark were called inactive. The source made the active and inactive calls. Unless noted, calls come from the whole dose curve; as a rule, active = well fitted curve in the direction sought with a large enough effect in the repeat runs; inconclusive = weak or mixed curves; inactive = no such curve, though single readings can be large; an effect the other way counts as inactive or inconclusive.
# Columns and labels:
# [1] = Primary qHTS for small molecule stabilizers of the endoplasmic reticulum resident proteome: Secreted ER Calcium Modulated Protein (SERCaMP) assay (AID 1508630; active = well fitted curve in the direction sought with a large enough effect; an effect the other way counts as inactive or inconclusive)
# Summary of the method: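 GLuc-SERCaMP-expressing SH-SY5Y cells, pretreated 16 h with compound, are challenged with thapsigargin to empty ER calcium stores; after 4 h, coelenterazine is added directly to the medium and luminescence is imaged.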
# [2] = Primary qHTS for inhibitors of nuclear receptor binding SET domain protein 2 (NSD2) in an isogenic RCH-ACV NSD2 p.E1099K mutant (9B) (AID 1645876; active = well fitted curve in the direction sought with a large enough effect; an effect the other way counts as inactive or inconclusive; note: nearly all actives have a fitted effect of over 70% in size; note: potency is the fitted concentration of half-maximal effect)
# [3] = Primary qHTS for inhibitors of nuclear receptor binding SET domain protein 2 (NSD2) in an RCH-ACV wild type WT cells (2C) (AID 1645877; active = well fitted curve in the direction sought with a large enough effect; an effect the other way counts as inactive or inconclusive; note: nearly all actives have a fitted effect of over 70% in size; note: potency is the fitted concentration of half-maximal effect)
# [4] = target: Cytochrome P450 2D6 (Homo sapiens) (UniProt P10635); experiment: Cytochrome P450 family 2 subfamily D member 6 (CYP2D6) small molecule antagonists: luciferase biochemical (cell-free) qHTS assay (AID 1645840); note: nearly all actives have a fitted effect of over 55% in size; note: potency is the fitted concentration of half-maximal effect
# Cytochrome P450 2D6 (Homo sapiens), sequence (P10635 whole entry, looked up): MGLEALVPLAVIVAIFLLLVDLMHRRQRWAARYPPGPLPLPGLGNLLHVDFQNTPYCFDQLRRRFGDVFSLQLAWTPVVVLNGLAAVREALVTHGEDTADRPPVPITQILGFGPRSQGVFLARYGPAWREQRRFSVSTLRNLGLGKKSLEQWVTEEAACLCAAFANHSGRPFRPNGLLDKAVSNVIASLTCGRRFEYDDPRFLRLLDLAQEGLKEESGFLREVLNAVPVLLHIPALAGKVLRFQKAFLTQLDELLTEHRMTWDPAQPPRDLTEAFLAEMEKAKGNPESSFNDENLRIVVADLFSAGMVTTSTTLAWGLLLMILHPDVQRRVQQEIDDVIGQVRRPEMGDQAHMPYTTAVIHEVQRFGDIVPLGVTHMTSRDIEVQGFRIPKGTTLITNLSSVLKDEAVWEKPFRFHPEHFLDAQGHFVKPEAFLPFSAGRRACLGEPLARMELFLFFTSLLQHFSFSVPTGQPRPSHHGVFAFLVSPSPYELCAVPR
# Summary of the method: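 P450-Glo luminescent screen: recombinant CYP2D6 enzyme–proluciferin substrate mix preincubated with compound 10 min at room temperature, then NADPH regeneration added for 1 h at room temperature. Detection reagent added for 20 min; luciferin light read as relative luminescence units.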
# [5] = target: Calcium and integrin-binding protein 1 (Homo sapiens) (UniProt Q99828); experiment: Primary qHTS for Identification of Calcium Integrin Binding Protein 1 (CIB1) Competitor (AID 1508620; active = well fitted curve in the direction sought with a large enough effect; an effect the other way counts as inactive or inconclusive; note: potency is the fitted concentration of half-maximal effect)
# Calcium and integrin-binding protein 1 (Homo sapiens), sequence (Q99828 whole entry, looked up): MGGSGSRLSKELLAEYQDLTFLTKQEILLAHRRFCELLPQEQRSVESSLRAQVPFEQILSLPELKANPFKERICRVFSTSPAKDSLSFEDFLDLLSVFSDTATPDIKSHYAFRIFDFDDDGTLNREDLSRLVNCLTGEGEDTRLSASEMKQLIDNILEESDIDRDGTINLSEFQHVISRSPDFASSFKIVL
# Summary of the method: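 Fluorescence polarization competition: GST-tagged CIB1 (1 uM final) preincubated with compound 15 min at room temperature, then FITC-labelled alphaIIb peptide (100 nM final) added. After 15 min at room temperature, polarization read at Ex 480/Em 540.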
# [6] = Primary qHTS for inhibitors of La Crosse Virus (LACV) - induced cell death in SH-SY5Y cells (AID 1508616; active = well fitted curve in the direction sought with a large enough effect; an effect the other way counts as inactive or inconclusive;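 note: top concentration of the series differs between compounds; higher means more rescue of cells from virus-induced death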)
# Summary of the method: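 Readout was luminescence from ATPLite 1step added after a 6-day LACV infection (0.01 MOI) of SH-SY5Y cells that had received pin-transferred compound 24 hr after seeding.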
# [7] = target: Calcium and integrin-binding protein 1 (Homo sapiens) (UniProt Q99828); experiment: Confirmatory qHTS for Identification of Calcium Integrin Binding Protein 1 (CIB1) Competitor (AID 1508617; active = well fitted curve in the direction sought with a large enough effect; an effect the other way counts as inactive or inconclusive; note: potency is the fitted concentration of half-maximal effect; nearly all actives have a fitted effect of over 65% in size); settings: CIB1 binding competition assay, biochemical qHTS
# Summary of the method: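 Compounds at up to 114 uM final met 1 uM GST-tagged CIB1 for 15 min at room temperature (HEPES pH 7.4, 5 mM CaCl2). FITC-labelled alphaIIb peptide, 100 nM, added; polarization read after 15 min more.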
# [8] = A High-Content qHTS Against Drug Library for the Identification of Small Molecules that Inhibit DYT1 Early Onset Primary Dystonia-Associated Cell Pathology (AID 1645839; calls by dose curve; note: series mostly up to about 46 µM)
# Summary of the method: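 Flp-In T-REx 293 cells with tetracycline-inducible EGFP-delE hTOR1A (WT EGFP-hTOR1A as reference), 800 cells/well; compound added with tetracycline, 48 h at 37 C. Fixed, permeabilized cells imaged; %pathology (punctate TorsinA) primary, cell count counterscreen.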
# [9] = target: Cytochrome P450 2C9 (Homo sapiens) (UniProt P11712); experiment: Cytochrome P450 family 2 subfamily C member 9 (CYP2C9) small molecule antagonists: luciferase biochemical (cell-free) qHTS assay (AID 1645842); note: nearly all actives have a fitted effect of over 55% in size; note: potency is the fitted concentration of half-maximal effect
# Cytochrome P450 2C9 (Homo sapiens), sequence (P11712 whole entry, looked up): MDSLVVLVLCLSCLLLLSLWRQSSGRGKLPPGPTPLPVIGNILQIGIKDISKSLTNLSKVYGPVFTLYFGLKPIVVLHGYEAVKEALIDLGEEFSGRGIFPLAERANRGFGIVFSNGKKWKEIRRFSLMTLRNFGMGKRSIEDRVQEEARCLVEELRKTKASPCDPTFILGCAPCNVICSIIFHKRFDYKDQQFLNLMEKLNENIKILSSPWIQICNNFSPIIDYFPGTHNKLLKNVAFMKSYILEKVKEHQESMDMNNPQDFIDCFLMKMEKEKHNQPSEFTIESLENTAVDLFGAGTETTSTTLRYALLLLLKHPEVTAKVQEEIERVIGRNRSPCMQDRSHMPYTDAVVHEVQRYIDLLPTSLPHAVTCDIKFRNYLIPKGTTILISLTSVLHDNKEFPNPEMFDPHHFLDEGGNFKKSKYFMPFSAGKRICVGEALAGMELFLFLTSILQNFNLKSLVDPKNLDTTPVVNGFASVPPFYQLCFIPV
# Summary of the method: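 Luminescence, after 20 min with luciferin detection reagent, reflected CYP2C9 turnover during a 1 h NADPH-driven reaction at 37C. Enzyme-substrate mix contained 0.4% bovine serum albumin and was preincubated with compound 10 min at room temperature.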
# [10] = target: Cytochrome P450 3A4 (Homo sapiens) (UniProt P08684); experiment: Cytochrome P450 family 3 subfamily A member 4 (CYP3A4) small molecule antagonists: luciferase qHTS assay (AID 1645841); note: nearly all actives have a fitted effect of over 45% in size
# Cytochrome P450 3A4 (Homo sapiens), sequence (P08684 whole entry, looked up): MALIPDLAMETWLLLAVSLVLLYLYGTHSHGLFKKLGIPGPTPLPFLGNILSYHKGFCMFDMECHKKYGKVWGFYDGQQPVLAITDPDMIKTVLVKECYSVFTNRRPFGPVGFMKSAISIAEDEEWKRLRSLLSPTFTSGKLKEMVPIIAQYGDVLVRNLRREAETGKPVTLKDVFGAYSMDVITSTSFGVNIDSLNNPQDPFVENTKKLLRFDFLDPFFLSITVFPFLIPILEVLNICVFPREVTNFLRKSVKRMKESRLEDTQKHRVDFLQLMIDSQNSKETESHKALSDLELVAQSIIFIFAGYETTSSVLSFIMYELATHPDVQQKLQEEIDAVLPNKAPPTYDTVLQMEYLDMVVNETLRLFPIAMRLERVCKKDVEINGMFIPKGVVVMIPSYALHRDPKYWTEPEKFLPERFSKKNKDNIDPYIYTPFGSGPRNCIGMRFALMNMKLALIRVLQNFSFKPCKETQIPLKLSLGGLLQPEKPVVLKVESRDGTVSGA
# Summary of the method: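 P450-Glo CYP3A4 enzyme with proluciferin substrate preincubated 10 min with compound at room temperature, then NADPH regeneration 1 h. Luciferin detection reagent added for 20 min; luminescence recorded. Ketoconazole positive control.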
compound,measurement,setting,value
NC[C@H]1O[C@H](O[C@H]2[C@H](O)[C@@H](O[C@H]3O[C@H](CO)[C@@H](O)[C@H](N)[C@H]3O)[C@H](N)C[C@@H]2N)[C@H](N)C[C@@H]1O,outcome,[1],inactive
same,Potency,[2],inactive
same,Potency,[3],inactive
O=S(=O)(O)CC(S)CS (configuration not stated),Potency,[4],inactive
CC(=O)Nc1ccc(NC(=S)NC(=O)c2ccc(C(C)(C)C)cc2)cc1,Potency,[5],inactive
same,Potency,[2],1.83 µM (active)
same,Potency,[3],3.25 µM (active)
O=C1c2ccccc2C(=O)c2c1ccc(O)c2O,outcome,[6],inactive
same,Potency,[7],17.8 µM (active)
same,Potency,[5],35.5 µM (active)
same,outcome,[8],inactive
CN(C)CCCSc1ccccc1NC(=O)/C=C/c1ccccc1,outcome,[6],inactive
same,Potency,[5],inactive
same,outcome,[1],inactive
same,outcome,[8],inactive
same,Potency,[4],0.347 µM (active)
same,Potency,[9],inactive
same,Potency,[2],inactive
same,Potency,[3],inactive
c1ccc(-n2cnnn2)cc1,Potency,[4],inactive
same,Potency,[9],inactive
FC(F)OC(Cl)C(F)(F)F (configuration not stated),Potency,[4],inactive
same,Potency,[9],inactive
O=C(CO)[C@@H](O)[C@H](O)[C@@H](O)C(=O)O,Potency,[4],inactive
same,Potency,[9],inactive
NC(=S)N=Nc1ccc(NN=C(N)N)cc1,Potency,[4],10.7 µM (active)
same,outcome,[10],inactive
same,Potency,[9],15.1 µM (active)
CCCCCCCCCCCCCCCCCC[N+](C)(C)CCC[Si](OC)(OC)OC,Potency,[4],15.1 µM (active)
same,Potency,[9],inactive
S=C=Nc1ccc(N=C=S)cc1,Potency,[4],inactive
same,Potency,[9],inactive
CCCOc1cc(N)ccc1C(=O)OCCN(CC)CC,Potency,[4],3.38 µM (active)
CC(=O)Oc1cc(C(F)(F)F)ccc1C(=O)O,Potency,[4],inactive
same,outcome,[10],inactive
COC(=O)c1ccccc1O,Potency,[4],inactive
same,Potency,[9],inactive
CC(CC=O)CCCC(C)(C)O (configuration not stated),Potency,[4],inactive
CCCC(=O)O,Potency,[4],inactive
same,Potency,[9],inactive
Nc1nc(=O)n([C@@H]2CS[C@H](CO)O2)cc1F,Potency,[4],inactive
same,Potency,[9],inactive
CO/N=C(\C(=O)N[C@@H]1C(=O)N2C(C(=O)O)=C(C[N+]3(C)CCCC3)CS[C@H]12)c1csc(N)n1,Potency,[4],inactive
same,Potency,[9],inactive
Cc1cccc(C)c1NC(=O)C1CCCCN1C (configuration not stated),Potency,[4],9.52 µM (active)
same,Potency,[9],inactive
C/C=C/C=C/C(=O)O,Potency,[4],inactive
same,Potency,[9],inactive
CCC(Cc1c(I)cc(I)c(O)c1I)C(=O)O (configuration not stated),Potency,[4],inactive
same,Potency,[9],10.7 µM (active)
Cc1ncc(C[n+]2csc(CCO)c2C)c(N)n1,Potency,[4],inactive
same,outcome,[10],inactive
same,Potency,[9],inactive
CN1c2c(nc(N)[nH]c2=O)NCC1CNc1ccc(C(=O)NC(CCC(=O)O)C(=O)O)cc1 (configuration not stated),Potency,[4],inactive
same,Potency,[9],inactive
CC(C)[C@@H]1CC[C@@H](C)C[C@H]1OC(=O)c1ccccc1O,Potency,[4],inactive
same,Potency,[9],inactive
COC(=O)[C@@H](N)CS,Potency,[4],inactive
same,Potency,[9],9.52 µM (active)
O=S(=O)(O)CCCS(=O)(=O)O,Potency,[4],inactive
same,Potency,[9],inactive
CCC(O)c1ccccc1 (configuration not stated),Potency,[4],inactive
same,Potency,[9],inactive
C=CCCCCCCCCC(=O)OC,Potency,[4],inactive
same,Potency,[9],inactive
O=C(OC1C[C@@H]2CC3C[C@H](C1)N2CC3=O)c1c[nH]c2ccccc12 (some centres not stated),Potency,[4],6.74 µM (active)
same,Potency,[9],16.9 µM (active)
CCN(CC)C(=O)c1cccnc1,Potency,[4],inactive
same,Potency,[9],inactive
FCOC(C(F)(F)F)C(F)(F)F,Potency,[4],inactive
same,Potency,[9],inactive
CC[C@H]1OC(=O)C[C@@H](O)[C@H](C)[C@@H](O[C@@H]2O[C@H](C)[C@@H](O[C@H]3C[C@@](C)(O)[C@@H](O)[C@H](C)O3)[C@H](N(C)C)[C@H]2O)[C@@H](CC=O)C[C@@H](C)C(=O)/C=C/C(C)=C/[C@@H]1CO[C@@H]1O[C@H](C)[C@@H](O)[C@@H](OC)[C@H]1OC,Potency,[4],inactive
same,Potency,[9],inactive
CCN1C(=O)NC(c2ccccc2)C1=O (configuration not stated),Potency,[4],inactive
CN(C)c1ccc(C(=C2C=CC(=[N+](C)C)C=C2)c2c(O)c(S(=O)(=O)[O-])cc3cc(S(=O)(=O)O)ccc23)cc1,Potency,[4],15.1 µM (active)
CCOC(=O)C1=C(COCCN)NC(C)=C(C(=O)OC)C1c1ccccc1Cl (configuration not stated),Potency,[4],16.9 µM (active)
same,Potency,[9],2.68 µM (active)
CC(CCc1ccc(O)cc1)NCC(O)c1ccc(O)cc1 (configuration not stated),Potency,[4],6.74 µM (active)
same,Potency,[9],inactive
Oc1cc(O)cc(O)c1,Potency,[4],inactive
same,Potency,[9],inactive
N=C(N)n1cccn1,Potency,[4],inactive
same,outcome,[10],inactive
same,Potency,[9],inactive
CCOC(C)OCC,Potency,[4],inactive
same,Potency,[9],inactive
CCCCC(O)c1ccccc1 (configuration not stated),Potency,[4],inactive
OCCOCCOCCO,Potency,[4],inactive
same,Potency,[9],inactive
O=P(O)(O)OP(=O)(O)O,Potency,[4],inactive
CCCCCCOC(=O)c1cccnc1,Potency,[4],10.7 µM (active)
same,Potency,[9],15.1 µM (active)
C[C@H](O)CN(C)C,Potency,[4],inactive
same,Potency,[9],inactive
C=CC1=C(C(=O)O)N2C(=O)[C@@H](NC(=O)/C(=N\O)c3csc(N)n3)[C@H]2SC1 (stereo in doubt),Potency,[4],inactive
same,outcome,[10],inactive
same,Potency,[9],inactive
